Measured values: PubChem BioAssay (NCI)
This is part of a sample that, as a whole, favours compounds with a hit. Of some 83,000 tested, about 20% had one in any assay.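 Testing used 96-well plates and a 48-hour single-concentration exposure. Example: -40 means 40% of the starting cells died.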 Values without a mark were called inactive. Calls of active or inactive are those of the source. The calls were made as follows: active = growth percent below 10; inactive = the rest.

test system: HCC-2998 colon; experiment: NCI-60 one-dose screen, 48 h (100 = growth as untreated, 0 = no growth, -100 = all killed); conditions: 10 µM unless noted

| SMILES | growth |
| --- | --- |
| CC1=C(C(=O)Nc2ccccc2)C(c2cccc3ccccc23)n2c(nc3ccccc32)N1 (configuration not stated) | 90.5% |
| COc1ccc(NC(=O)CSc2nnc(-c3ccc(-c4nc5ccccc5[nH]4)cc3)o2)cc1 | 92.7% |
| COc1cc2cc(C(=O)N3C[C@@H](CCl)c4c3cc(OC(=O)N(C)CCSSCCN3CCOCC3)c3ccccc43)[nH]c2c(OC)c1OC | -58.7% (active) |
| CC(=O)C[n+]1cccc2c3ccccc3ccc21 | 114% |
| CC[C@]12C=CCN3CC[C@]4(C(=C(C(=O)OC)C1)Nc1cc(OC)c([C@@H]5[C@H]6O[C@H]6[C@@]6(CC)CC(C(=O)OC)=C7Nc8cc(O)ccc8[C@@]78CCN5[C@@H]68)cc14)[C@@H]32 | -76.3% (active) |
| Cc1ccccc1Nc1nnc(-c2c[nH]c3ccccc23)o1 | 11.3% |
| COc1cncc(-c2ccc3ncnc(N4CCc5ccc(Cl)cc54)c3c2)c1 | 16.9% |
| Clc1ccc2c(NCCNC34CC5CC(CC(C5)C3)C4)ccnc2c1 | -89.5% (active) |
| Cn1cc(-c2cc(N)n3nc(-c4c[nH]c5ccccc45)cc3n2)c2cc(Br)ccc21 | -77% (active) |
| Cc1nn(-c2ccccc2)c2nc(C)n(CC(=O)N/N=C/c3cccc([N+](=O)[O-])c3)c(=O)c12 | 116% |
| Cc1ccc(S(=O)(=O)Nc2ccc(-c3ccc4c(c3)NC(=O)/C4=C\c3ccc[nH]3)cc2)cc1 | 106% |
| O=C1c2cccc3c(N4CCN(c5ccccc5)CC4)ccc(c23)C(=O)N1c1cccc(-c2nn(-c3ccccc3)cc2-c2nc3ccccc3s2)c1 | 115% |
| COc1ccc(-c2cc(-c3cc(C(C)C)c(O)cc3C)nn2-c2ccc(S(N)(=O)=O)cc2)cc1 | 45.9% |
| Clc1ccc(-c2nc3c4c(-c5ccccc5)c(-c5ccccc5)n(Cc5ccccc5)c4ncn3n2)cc1 | 22.1% |
| Cc1ccc(-c2cc(C(=O)N=Nc3c(O)[nH]c4ccc(F)cc34)c3ccccc3n2)cc1 | 35.9% |
| COc1ccc(/C=C/c2nc3ccccc3n3c(-c4cccc([N+](=O)[O-])c4)nnc23)cc1 | -84.5% (active) |
| O=C(c1ccc(O)cc1)C1[C@H](c2ccc(Cl)cc2)[C@@H](c2ccccc2)NC12C(=O)Nc1ccccc12 (some centres not stated) | -61.1% (active) |
| N#C/C(=C1/C(=O)Nc2ccccc21)c1nnc(NC(=O)c2ccc(-n3c(=O)[nH]c4ccccc4c3=O)cc2)s1 | 32.5% |
| CN(C(=O)CN1C(=O)/C(=C/c2ccco2)SC1=S)C1CCS(=O)(=O)C1 (configuration not stated) | 104% |

| SMILES | growth |
| --- | --- |
| COc1c2c(cc3c1C(CCc1ccccc1)N(C)CC3)OCO2 (configuration not stated) | -31.5% (active) |
| COc1cc(C2CC(c3ccc(F)cc3)=Nc3c(N)nc(N)nc3N2)ccc1Oc1nc(Nc2ccc(F)cc2)nc(N(C)C)n1 (configuration not stated) | 29.1% |
| CC(C)C[C@H](NC(=O)CNC(=O)C[C@H]1O[C@@H]2OC3(C)CC[C@H]4[C@H](C)CC[C@@H]([C@H]1C)[C@@]24O3)B(O)O | -94.5% (active) |
| Cc1[nH]nc2ccc3nc(-c4cnn(CCO)c4)c4c(c3c12)CCCC4 | 45.6% |
| CCCN(CCC)S(=O)(=O)c1ccc(C(=O)O)cc1.CCCN(CCC)S(=O)(=O)c1ccc(C(=O)O)cc1.[Cl][Pt+2][Cl].[NH2-].[NH2-] | -27.6% (active) |
| COc1ccc(N=Nc2c(N)nn3c(-c4ccc5c(c4)C=S=C5)ccnc23)cc1 | 48% |
| O=C(NNC(=O)c1ccc(OCc2nc3ccc(Cl)cc3[nH]2)cc1)Nc1ccc(Cl)c(Cl)c1 | 70.1% |
| Cc1nc(Nc2ccccn2)sc1C1=NNC(c2ccccc2F)C1 (configuration not stated) | 95.7% |
| COc1ccc(-c2nc3ccccc3n2CC(=O)N=Nc2c(O)[nH]c3ccc(Br)cc23)cc1 | 108% |
| CC[C@]12C=CCN3CC[C@@]4(c5ccc(OC)cc5N(C)[C@H]4[C@@](O)(C(=O)OC)[C@@H]1OC(=O)CCC[P+](c1ccc(OC)cc1)(c1ccc(OC)cc1)c1ccc(OC)cc1)[C@@H]32 | -89.7% (active) |
| COc1ccc(-c2cc(C(=O)N=Nc3c(O)[nH]c4ccc(Cl)cc34)c3ccccc3n2)cc1OC | 109% |
| Fc1ccc(Nc2nnc(-c3c[nH]c4ccccc34)o2)cc1 | 98.5% |
| O=C(NN1C(=O)/C(=C/C=C/c2ccc([N+](=O)[O-])o2)SC1=S)c1ccc(O)cc1 | -92.6% (active) |
| Cc1cccc(-c2ccccc2Oc2ccc3nnc(Cl)n3n2)c1 | 105% |
| C[C@H](NC(=O)c1ccc2c(-c3ccc(C(F)(F)F)cc3)cccc2c1)c1ccccn1 | 49.9% |
| Cc1ccc(C(=O)Nc2cc(-c3ccccc3)cc(C(F)(F)F)c2)cc1C#Cc1cnc2cccnn12 | 85.3% |
| O=[N+]([O-])c1cccc(-c2nnc3c(/C=C/c4ccc(F)cc4)nc4ccccc4n23)c1 | 105% |
| O=C1Nc2cc(-c3ccc(NS(=O)(=O)c4ccc(C(F)(F)F)cc4)cc3)ccc2/C1=C/c1ccc[nH]1 | 30.5% |
